# cardiac RTF act: cardiac RTF calcium sensitivity activators, primary screen, biochemical, IANBD-TnC fluorescence, EC20 calcium. Troponin I, cardiac muscle (Homo sapiens) + Troponin T, cardiac muscle (Homo sapiens) + …. IANBD-labeled TnC RTF fluorescence at EC20 calcium; 0% EC20 calcium, 100% full calcium. activation, % at 7.2 µM. 0.24% of 340,000 active;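 active = activation above the mean over all tested compounds plus 3 SD, cut at about 30% in these data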;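 note: rise in fluorescence read as greater calcium sensitivity of cardiac thin filaments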
# RTF Ca sens inh: cardiac RTF calcium sensitivity inhibitors, primary screen, biochemical, IANBD-TnC fluorescence, EC70 calcium | IANBD-labeled cardiac RTF, Ca2+ fluorescence | Troponin I, cardiac muscle (Homo sapiens) + Troponin T, cardiac muscle (Homo sapiens) + … | inhibition, % at 7.15 µM | 0.12% of 340,000 active;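 active = inhibition above the mean inhibition of all tested compounds plus 3 SD, cut at about 17% in these data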;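 note: assay run at fixed EC70 calcium of 1.6 mM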
# IDE cell activ: human IDE activators in live cells, primary screen, fluorescence polarization, HEK cells, FAbeta-B substrate | Insulin-degrading enzyme (Homo sapiens), P14735 | FAbeta-B cleavage; 0% vehicle, 100% cell-free pure enzyme wells | activation, % at 5.96 µM | 0.073% of 340,000 active | AID 493087, 2011;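 active = activation above the mean of all tested compounds plus 3 SD, set per screening campaign, cut at about 17% in these data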
# Target sequence (P14735 whole entry, looked up): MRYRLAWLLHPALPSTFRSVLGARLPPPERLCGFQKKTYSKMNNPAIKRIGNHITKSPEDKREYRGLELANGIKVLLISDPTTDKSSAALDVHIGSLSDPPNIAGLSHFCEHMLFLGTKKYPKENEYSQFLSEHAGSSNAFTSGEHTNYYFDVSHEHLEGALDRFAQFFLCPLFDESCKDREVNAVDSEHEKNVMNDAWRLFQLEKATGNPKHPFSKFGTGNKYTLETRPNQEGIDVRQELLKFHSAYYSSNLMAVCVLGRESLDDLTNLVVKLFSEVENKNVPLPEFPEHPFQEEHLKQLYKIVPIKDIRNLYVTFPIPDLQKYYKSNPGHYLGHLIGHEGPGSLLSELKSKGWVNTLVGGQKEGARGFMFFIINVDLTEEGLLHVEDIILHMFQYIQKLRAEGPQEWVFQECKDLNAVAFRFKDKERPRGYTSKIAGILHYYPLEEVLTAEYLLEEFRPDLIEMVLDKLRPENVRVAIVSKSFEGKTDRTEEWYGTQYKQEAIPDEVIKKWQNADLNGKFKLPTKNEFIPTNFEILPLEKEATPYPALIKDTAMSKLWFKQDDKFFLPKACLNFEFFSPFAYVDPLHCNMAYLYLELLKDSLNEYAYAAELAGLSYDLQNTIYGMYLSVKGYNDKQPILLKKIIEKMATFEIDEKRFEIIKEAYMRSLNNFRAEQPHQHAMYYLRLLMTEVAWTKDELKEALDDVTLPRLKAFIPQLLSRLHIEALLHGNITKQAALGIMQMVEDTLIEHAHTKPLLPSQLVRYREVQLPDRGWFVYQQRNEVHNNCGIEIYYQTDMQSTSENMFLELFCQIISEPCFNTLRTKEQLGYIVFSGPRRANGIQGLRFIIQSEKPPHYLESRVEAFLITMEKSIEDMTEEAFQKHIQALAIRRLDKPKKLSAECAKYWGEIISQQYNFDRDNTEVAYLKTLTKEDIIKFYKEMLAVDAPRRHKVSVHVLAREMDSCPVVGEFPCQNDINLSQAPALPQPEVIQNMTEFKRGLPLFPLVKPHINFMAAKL
# IDE cell inh: human IDE inhibitors in live cells, primary screen, fluorescence polarization, HEK cells, FAbetaB substrate; Insulin-degrading enzyme (Homo sapiens), P14735; inhibition, % at 5.59 µM; 0.41% of 320,000 active; FAbetaB cleavage;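 active = percent inhibition above the average of all tested compounds plus 3 SD, set per screening campaign, cut at about 16% in these data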;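 note: IDE supplied by intact live HEK cells; FP after avidin binding of uncleaved biotin substrate so inhibition keeps polarization high; 0% = DMSO wells and 100% = 60 µM reference IDE inhibitor Ii1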
# RTF Ca inh conf: cardiac RTF calcium sensitivity inhibitors, confirmation, biochemical, fluorescence readout; shares compounds with RTF Ca sens inh; AID 504635, 2011; inhibition, % at 7.15 µM; 8% of 360 active; reconstituted cardiac thin filaments; in the data active = inhibition above about 18%
# * hit, by the source's call; . = no result given. The list is not random: actives were taken first. Their share in the collection is about 0.71%.
SMILES,cardiac RTF act,RTF Ca sens inh,IDE cell activ,IDE cell inh,RTF Ca inh conf
CC(O)[C@H]1CC[C@H]2[C@@H]3CC[C@H]4C[C@@H](O)CC[C@]4(C)[C@H]3/C(=N/O)C[C@]12C (some centres not stated),0,2,-3,9,.
COc1cccc(C(=O)Nc2cccc(C(=O)N3CCOCC3)c2)c1,-7,21*,4,-3,-2
CC(=O)c1cccc(NC(=O)CN2CCN(S(=O)(=O)/C=C/c3ccccc3)CC2)c1,-1,-9,0,-7,.
CC(C)n1nc(C(=O)OCn2nnc3ccccc3c2=O)c2ccccc2c1=O,1,-20,-2,0,.
CC(C)(CC(=O)O)CC(=O)N1CCCN(c2nc3ccc(Cl)cc3s2)CC1,-4,4,-22,7,.
CCCC(C)NC(=O)COc1ccc(Sc2ccc(OCC(=O)NC(C)CCC)cc2)cc1 (configuration not stated),5,6,7,-2,.
CC(C)(C)c1ccc(S(=O)(=O)N2CCN(C(=O)C3CCC3)CC2)cc1,-2,-2,1,4,.
COc1cc(CC(=O)O)ccc1O,-1,18*,6,0,-3
O=C1CCCC2=C1C(c1ccc(Br)cc1)c1c([nH]c(=S)[nH]c1=O)N2 (configuration not stated),-3,-6,-16,12,.
O=C(Nc1sc2c(c1C(=O)NCC(O)CO)CCCC2)c1ccccc1 (configuration not stated),1,-1,5,-3,.
COc1ccc(CCN(Cc2ccccn2)C(=S)Nc2cccc(SC)c2)cc1OC,-4,20*,2,1,-1
CCn1ncc(/C=C2/SC(=S)NC2=O)c1C,0,19*,3,3,-5
O=C(O)c1cccc(-n2cccc2/C=C2/NC(=O)N(c3ccc(Cl)cc3)C2=O)c1,-46,75*,2,.,55*
COCCn1nnnc1C(c1cc2ccc(C)cc2[nH]c1=O)N(Cc1ccco1)Cc1cccs1 (configuration not stated),6,17*,2,-5,-5
O=c1ccnc(SCCc2ccc([N+](=O)[O-])cc2)[nH]1,-2,-2,14,-8,.
O=C(O[C@@H]1OC2COC(=O)c3cc(O)c(O)c(O)c3-c3c(cc(O)c(O)c3O)C(=O)O[C@@H]([C@H]1O)[C@@H]2O)c1cc(O)c(O)c(O)c1,-60,130*,-9,7,167*
COc1ccc(NC(=O)CN(C)C(=O)c2cc3c(s2)CCC3)cc1,-4,20*,3,-2,0
COc1ccc(-c2nn(-c3ccccc3)cc2C(=O)NCCCn2ccnc2)cc1,-4,26*,4,-3,-8
O=c1[nH]c(=S)[nH]c2c1C(c1ccc(Br)cc1)c1c([nH]c(=S)[nH]c1=O)O2,-51,69*,-2,7,1
CCCCCCC(=O)O,2,-6,4,-4,.
CCCCNC(=S)N(CCO)Cc1cc2cc3c(cc2[nH]c1=O)OCCO3,1,-8,3,1,.
Cc1cc(C(=O)OC2CCOC2=O)c2ccccc2n1 (configuration not stated),6,19*,2,1,-4
CSc1cccc(-c2nnc(NC(=O)c3cccc(N4C(=O)CCC4=O)c3)o2)c1,-6,0,2,5,.
COc1ccc(CCC(=O)N2CCN(c3ccccc3)CC2)cc1OC,-6,-7,-3,1,.
COc1ccc(/C=N/n2c(C)nc3sc(C)c(C)c3c2=O)cc1,.,.,.,8,.
SMILES,cardiac RTF act,RTF Ca sens inh,IDE cell activ,IDE cell inh,RTF Ca inh conf
O=C(C1CC1)N1CCc2cc(Br)cc(S(=O)(=O)NCc3ccco3)c21,-5,17*,4,5,-4
NC(=O)CSc1oc(-c2ccco2)nc1S(=O)(=O)c1ccc(F)cc1,-3,18*,-1,-4,-2
CC(=O)[C@]1(O)Cc2c(O)c3c(c(O)c2[C@@H](O[C@H]2C[C@H](N)[C@H](O)[C@H](C)O2)C1)C(=O)c1ccccc1C3=O,.,.,.,1,.
CCOC(=O)c1c(C)[nH]c(C)c1C(=O)COC(=O)Cc1ccc(OC)c(OC)c1,2,4,6,7,.
CCCCCCCCCCCCCCCCn1cc[n+](C)c1,-10,24*,4,-5,-3
COc1ccc(CN(C)CC(=O)Nc2ccc(N3CCOCC3)cc2)cc1OC,3,3,7,5,.
CCCN1C(=O)/C(=C/c2ccncc2)SC1=S,8,0,0,3,.
COc1cc(C(=O)N2CCN(C(=O)C3CC3)CC2)cc(OC)c1OC,1,20*,2,-4,-4
CCCCCCCCCCCCCCCC(=O)OC(CC(=O)O)C[N+](C)(C)C (configuration not stated),5,18*,12,0,-5
Cc1cccc(C)c1OCc1cc(C(=O)N(C)CCc2ccccn2)no1,5,0,1,4,.
COC(=O)N/N=C(\C)c1ccc(OC(F)F)cc1OC(F)F,1,17*,7,2,-6
O=[N+]([O-])c1cc(Cc2ccccc2)cc(C=Nc2ccc(N3CCOCC3)cc2)c1O,-13,21*,-1,-4,5
C=CCN1C(=O)/C(=C2/Sc3ccccc3N2CC)SC1=S,10,-9,-1,-3,.
CCOc1ccc(/C=C2/SC(=S)N(C(C(=O)O)c3ccccc3)C2=O)cc1OCC (configuration not stated),0,1,4,.,.
COc1ccc(CN(C)C(=O)COC(=O)c2c(-c3ccccc3Cl)noc2C)cc1,-2,18*,4,1,-8
Cc1ccc(C)c(NC(=O)CN(C)C(=O)CSC(C)C(=O)Nc2cc(C)on2)c1 (configuration not stated),-6,19*,5,-4,-1
CCc1ccc(O)c(N=Cc2ccccc2O)c1,0,-4,5,-3,.
O=C(N/N=C/c1ccc(Br)s1)c1cccc([N+](=O)[O-])c1,2,18*,-1,-1,-1
CCCOC(=O)c1ccc(NC(=O)c2ccccc2OC)cc1,-3,-2,-2,0,.
CCCn1c(/C=C/c2cc[n+](C)cc2)nc2ccccc21,2,-14,4,2,.
CCOC(=O)C(=O)NNc1ccc(F)cc1,.,.,.,1,.
c1ccc(Cc2nnc3n2CCCCC3)cc1,-4,-13,-3,3,.
CC(COc1ccc(/C=C/c2ccccc2)cc1)[N+](C)(C)C (configuration not stated),5,21*,2,5,-7
CCN(CC)CCNC(=O)c1ccc(Sc2ccc(C)cc2)c(NC(C)=O)c1,-1,18*,2,-2,-5
CC1(c2ccccc2Cl)NC(=O)N(CC(=O)N2CCc3ccccc32)C1=O (configuration not stated),5,-3,4,1,.

# Compound activity as filed in PubChem BioAssay.
